# This is one part of the list. The source made the active and inactive calls.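 Rule for the calls: active = inhibition reaching a set limit in any replicate at 20 µM, the limit being 80% of the first screen's; inactive = the rest.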
# Target: DNA dC->dU-editing enzyme APOBEC-3G (Homo sapiens) (UniProt Q9HC16)
# Assay: human A3G ssDNA deamination inhibition, hit confirmation – biochemical, fluorescence, single-stranded DNA substrate, single concentration (AID 493152)
# Details: recombinant A3G ssDNA deaminase, UDG/FAM-TAMRA fluorescence; at 20 µM; stronger effect = higher value
# DNA dC->dU-editing enzyme APOBEC-3G (Homo sapiens), sequence (Q9HC16 whole entry, looked up): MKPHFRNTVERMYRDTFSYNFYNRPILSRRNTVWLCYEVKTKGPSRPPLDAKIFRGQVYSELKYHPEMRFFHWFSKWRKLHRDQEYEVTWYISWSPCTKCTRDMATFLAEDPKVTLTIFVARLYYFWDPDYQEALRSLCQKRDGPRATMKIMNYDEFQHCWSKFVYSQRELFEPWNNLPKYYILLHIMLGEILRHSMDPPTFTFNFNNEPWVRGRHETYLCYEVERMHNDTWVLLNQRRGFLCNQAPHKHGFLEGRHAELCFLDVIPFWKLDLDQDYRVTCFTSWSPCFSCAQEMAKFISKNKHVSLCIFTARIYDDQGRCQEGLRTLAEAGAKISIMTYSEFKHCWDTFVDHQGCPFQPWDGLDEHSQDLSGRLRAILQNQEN
smiles,measurement,value
COC(=O)N(c1ccc(OC)cc1)P1(=S)OCCC(C)O1 (stereo unspecified),inhibition,42.1% (active)

# From PubChem BioAssay AID493152 (Sanford-Burnham Center for Chemical Genomics, 2011)
